Reference: PubChem BioAssay AID1466 (National Center for Advancing Translational Sciences (NCATS), 2008)
Out of some 200,000 compounds screened, about 10 (0.005%) were called active. Inconclusive results (about 8%) are left out. The call rests on the fitted dose curve; in most records, active means well fitted inhibition curve with a large enough effect; inconclusive means small, poorly fitted or top-dose-only effect, or effect the other way, or another doubt; inactive means no such curve, though single readings can be large or run the other way. Only a sample is shown.

Each molecule was assayed against Lysosomal alpha-glucosidase (Homo sapiens) (UniProt P10253) (assay: qHTS Assay for Inhibitors of Human alpha-Glucosidase as a Potential Chaperone Treatment of Pompe Disease). Details: purified human GAA, 4-MU-alpha-glucoside fluorescence; series mostly up to 76.9 µM; activity change, negative = inhibition: at the top concentration.
Source text: NIH Chemical Genomics Center [NCGC] NIH Molecular Libraries Probe Production centers Network [MLPCN] MLPCN Grant: 1R03MH084841-01 Assay Submitter (PI): Wei Zheng NCGC Assay Overview: Alpha-glucosidase is responsible for hydrolysis of terminal, non-reducing 1,4-linked alpha-D-glucose residues with release of alpha-D-glucose. It is a lysosomal hydrolase that is required for the degradation of a small percentage (1-3%) of cellular glycogen in human. Deficiency of this enzyme results in glycogen-storage disease type II (GSDII), also referred to as Pompe disease, an autosomal recessive disorder. Structurally normal glycogen is accumulated in lysosomes and cytoplasm in affected patients, primarily in muscle tissues. Excessive glycogen storage within lysosomes may interrupt normal functioning of other organelles and leads to cellular injury. In turn, this leads to enlargement and dysfunction of the entire organ involved (eg, cardiomyopathy and muscle weakness). It has reported that the improper folding and trafficking of alpha-glucosidase resulting from the genetic mutations may account for a significant number of Pompe patients. […] We optimized this alpha-glucosidase assay in 1536-well plate format for identifying the novel small molecule inhibitors with the structures other than the sugar analogs in order to develop the new pharmacological chaperones.
NCGC Assay Protocol Summary: This is a fluorogenic enzyme assay with 4-methylumbelliferyl-alpha-D-[…] as the substrate and human alpha-glucosidase as the enzyme preparation. Upon the hydrolysis of this fluorogenic substrate, the resulting product, 1. 4-methyllumbelliferone, can be excited at 365 nm and emits at 440 nm which can be detected by a standard fluorescence plate reader. Data were normalized to the controls for basal activity (without enzyme) and 100% activity (with enzyme). In the AC50 values were determined from concentration-response data modeled with the standard Hill equation. Assay buffer: 50 mM citric acid (titrated with potassium phosphate to pH 5.0), 0.005% Tween-20, pH 5.0. (pH 5.0 is an optimal condition for this enzyme assay) 1536-well assay protocol for the human alpha-glucosidase: (1) Add 2 ul/well of enzyme (4 nM final) (2) Add 23 nL compounds in DMSO solution. The final titration was 0.7 nM to 77 uM. (3) Add 1 ul of substrate (400 uM final) (4) Incubate at room temperature for 20 min. (5) Add 2 ul stop solution (1M NaOH and 1M Glycine mixture, pH 10) (6) Detect the assay plate in a ViewLux plate reader (PerkinElmer) with Ex=365 nm and Em=440nm. Keywords: Alpha-glucosidase, Pompe Disease, pharmacological chaperone, chaperone therapy, high throughput screening, alpha-glucosidase inhibitor, MLSMR, MLSCN, NIH Roadmap, qHTS and NCGC
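Further: plate controls were uninhibited enzyme wells for no effect and no-enzyme background for full effect.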

Activity change, negative = inhibition, inactive:
CN1CCc2nc(SC(C(=O)O)c3ccccc3)c(C#N)c(-c3cccs3)c2C1 (stereo not drawn) -7.98%
COc1ccccc1NC(=S)N1CCN(C(c2ccccc2)c2ccccc2)CC1 -6.81%
S=C(NNC(=S)NC1CC2CCC1C2)NC1CC2C=CC1C2 (stereo not drawn) -2.79%
COc1ccccc1NC(=S)N1CCC(NC(=O)C23CC4CC(CC(C4)C2)C3)CC1 7.9%
COc1ccc2[nH]c(C(=O)Nc3ccccc3Cl)cc2c1 -17.6%
COc1ccc(Br)c2c1C(=O)CC2 1.34%
c1ccc(-n2nnnc2-c2cccnc2)cc1 2.38%
CCCSc1ncccc1C(=O)O 3.35%
Cn1c(SCC(=O)c2ccc(F)cc2)nnc1-c1ccccn1 4.07%
COc1ccc(Cl)cc1NC(=O)C(C)N1CCc2ccccc21 (stereo not drawn) 4.93%
CSc1ccc(CNCCN2CCOCC2)cc1 7.49%
Cc1ccccc1NC(=O)Nc1ccccc1N1CCCCC1 -14%
Clc1ccc(CSc2nnc3c(n2)[nH]c2ccccc23)cc1 7.73%
O=C(COc1ccc(S(=O)(=O)N2CCCCC2)cc1)NCc1ccccn1 -7.73%
O=C(NNS(=O)(=O)c1ccccc1C(F)(F)F)c1cc2ncc(C(F)(F)F)cc2s1 -2.23%
CCOC(=O)C1CCN(C(=O)C2(NC(=O)Nc3cccc(F)c3)CCCCC2)CC1 5.94%
Cc1ccccc1-c1nc(C#N)c(NCc2ccco2)o1 -5.5%
Cc1cccc(C(=O)N2CCC(c3nc4ccccc4s3)CC2)c1 -3.53%
COc1ccc(CN2CCN(Cc3cn(C)nc3-c3ccccc3)CC2CCO)c(C)c1C (stereo not drawn) 4.33%
Cc1noc(C)c1/C=N/Nc1ccc2ccccc2n1 8.17%
COc1cc(CNCCN(C)C)ccc1OCc1c(F)cccc1Cl 7.64%
Cc1ccc(C(=O)NC(=S)Nc2ccc(N3CCOCC3)cc2)cc1 -7.85%
O=C(CN1CCN(C/C=C/c2ccccc2)CC1)Nc1ccc(F)cc1F 2.05%
COC(=O)c1cn(C(=O)c2ccc(Cl)cc2)c2ccccc12 1.26%
O=C1/C(=C/c2cccs2)CCC1C1CCCC1 (stereo not drawn) -10.7%
O=C(CCl)N(Cc1cccc([N+](=O)[O-])c1)c1cccc(Cl)c1 0.594%
Cc1cc(OC(=O)c2ccccc2)c([N+](=O)[O-])c(=O)[nH]1 -5.1%
CC(O)CNCCOc1cccc(Oc2ccccc2)c1 (stereo not drawn) 13.8%
O=C(CSc1ncn[nH]1)Nc1nc(-c2cccc([N+](=O)[O-])c2)cs1 -24.7%
Nc1ccc(C(=O)OCC(=O)NC2CCS(=O)(=O)C2)cc1[N+](=O)[O-] (stereo not drawn) -4.02%
COc1cccc(OCCCN2CCCCCC2)c1 2.44%
Cc1ccc(Cl)cc1NC(=O)COC(=O)CC(C)(C)C -12.7%
CCC1(C)Cc2c(sc3nc(SC)[nH]c(=O)c23)CO1 (stereo not drawn) 0.866% [at 15.4 µM]
